# Measurements reported in the supplement of paper PMC12645437, “Orthogonal IMiD-Degron Pairs Induce Selective Protein Degradation in Cells” (ACS Chemical Biology, 2025).
# The full ranking holds about 8,300 sequences; the median of “log2 fold change of degron read counts, EGFP-low vs EGFP+ sorted cells (limma voom), compound-induced degradation” is about -1.1, and the highest 2% start at about 3.2. Only a selection was taken, and the highest values are over-represented in it overall.
# T1: CRBN, Q96SW2
# T1 chain: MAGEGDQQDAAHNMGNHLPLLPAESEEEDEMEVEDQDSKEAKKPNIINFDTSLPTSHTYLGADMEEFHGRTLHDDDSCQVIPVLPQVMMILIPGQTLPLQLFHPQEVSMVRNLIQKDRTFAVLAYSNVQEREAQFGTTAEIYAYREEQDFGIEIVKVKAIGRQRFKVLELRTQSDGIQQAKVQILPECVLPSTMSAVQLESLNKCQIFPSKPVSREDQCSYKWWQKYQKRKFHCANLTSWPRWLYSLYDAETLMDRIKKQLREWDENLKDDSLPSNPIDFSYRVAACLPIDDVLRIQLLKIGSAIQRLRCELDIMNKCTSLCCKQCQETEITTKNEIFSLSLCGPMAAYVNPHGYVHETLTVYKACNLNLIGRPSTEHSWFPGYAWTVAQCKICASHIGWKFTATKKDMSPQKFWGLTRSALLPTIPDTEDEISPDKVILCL
# Target: T1, CRBN, Q96SW2
# Assay: log2 fold change of degron read counts, EGFP-low vs EGFP+ sorted cells (limma voom), compound-induced degradation; higher = more compound-induced degradation of the degron-EGFP fusion; degrons are variants of IKZF1/3 zinc finger 2; compound dose not given here
# Details: Jurkat, 18 h
# Method: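 Pooled library of 8380 IKZF3 ZF2 degron mutants (positions 146-167 varied within the IKZF3 130-189 degron; only the varied core is printed, flanks not printed) fused to EGFP with IRES-mCherry, lentivirally expressed in Jurkat cells. mCherry+ cells were treated with one IMiD compound for 18 h (dose not stated) and FACS-sorted into EGFP-low and EGFP+ populations. Degron sequences were counted by NGS, and log2FC (EGFP-low vs EGFP+) was estimated by limma voom over 3 biological replicates.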
# [1] = compound: compound 19 (5-tert-butyl-thalidomide)
# [2] = compound: compound 22 (5-morpholino-thalidomide)
# [3] = compound: compound 33 (diphenyl IMiD analogue)
# 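Further: pooled lentiviral library of zinc finger degron-EGFP fusions in mCherry-positive Jurkat cells, FACS-sorted after compound exposure, with degron abundance counted by next-generation sequencing.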
sequence,measurement,setting,value
"FECNQCGHIFTQKGNLLRHIKL [46F_47E_49N_50Q_52G_53H_54I_55F_67L_, Q9UKT9]",log2 fold change of degron read counts,[1],-3.19
same,log2 fold change of degron read counts,[2],-3.02
same,log2 fold change of degron read counts,[3],-3.5
same,log2 fold change of degron read counts,compound: thalidomide,-3.26
"FVCEICGRMFTQKGNLLRHIKL [46F_47V_49E_50I_52G_53R_54M_55F_67L_, Q9UKT9]",log2 fold change of degron read counts,[1],-2.37
same,log2 fold change of degron read counts,[2],-1.56
same,log2 fold change of degron read counts,[3],-0.324
same,log2 fold change of degron read counts,compound: thalidomide,-0.297
"FHCEICGHNFTQKGNLLRHIKL [46F_47H_49E_50I_52G_53H_54N_55F_67L_, Q9UKT9]",log2 fold change of degron read counts,[1],-2.97
same,log2 fold change of degron read counts,[2],-3.92
same,log2 fold change of degron read counts,[3],-2.88
same,log2 fold change of degron read counts,compound: thalidomide,-3.29
"FECNICGAHFTQKGNLLRHIKL [46F_47E_49N_50I_52G_53A_54H_55F_67L_, Q9UKT9]",log2 fold change of degron read counts,[1],-1.95
same,log2 fold change of degron read counts,[2],-2.29
same,log2 fold change of degron read counts,[3],0.157
same,log2 fold change of degron read counts,compound: thalidomide,0.612
"FRCEICGAQFTQKGNLLRHIKL [46F_47R_49E_50I_52G_53A_54Q_55F_67L_, Q9UKT9]",log2 fold change of degron read counts,[1],0.162
same,log2 fold change of degron read counts,[2],0.149
same,log2 fold change of degron read counts,[3],1.38
same,log2 fold change of degron read counts,compound: thalidomide,1.94
"FECEICGAQFTQKGNLLRHIKL [46F_47E_49E_50I_52G_53A_54Q_55F_67L_, Q9UKT9]",log2 fold change of degron read counts,[1],-0.353
same,log2 fold change of degron read counts,[2],-0.866
same,log2 fold change of degron read counts,[3],1.45
same,log2 fold change of degron read counts,compound: thalidomide,2.5
"FQCEICGAQFTQKGNLLRHIKL [46F_47Q_49E_50I_52G_53A_54Q_55F_67L_, Q9UKT9]",log2 fold change of degron read counts,[1],0.962
same,log2 fold change of degron read counts,[2],2.24
same,log2 fold change of degron read counts,[3],2.41
same,log2 fold change of degron read counts,compound: thalidomide,3.56
"FMCEICGAQFTQKGNLLRHIKL [46F_47M_49E_50I_52G_53A_54Q_55F_67L_, Q9UKT9]",log2 fold change of degron read counts,[1],0.486
same,log2 fold change of degron read counts,[2],0.824
same,log2 fold change of degron read counts,[3],2.7
same,log2 fold change of degron read counts,compound: thalidomide,1.97
"FTCEICGAQFTQKGNLLRHIKL [46F_47T_49E_50I_52G_53A_54Q_55F_67L_, Q9UKT9]",log2 fold change of degron read counts,[1],0.557
same,log2 fold change of degron read counts,[2],1.85
same,log2 fold change of degron read counts,[3],2.25
same,log2 fold change of degron read counts,compound: thalidomide,2.92
"FDCEICGAQFTQKGNLLRHIKL [46F_47D_49E_50I_52G_53A_54Q_55F_67L_, Q9UKT9]",log2 fold change of degron read counts,[1],2.04
same,log2 fold change of degron read counts,[2],0.951
same,log2 fold change of degron read counts,[3],-0.0023
same,log2 fold change of degron read counts,compound: thalidomide,1.29
"FICEICGAQFTQKGNLLRHIKL [46F_47I_49E_50I_52G_53A_54Q_55F_67L_, Q9UKT9]",log2 fold change of degron read counts,[1],0.506
same,log2 fold change of degron read counts,[2],2.86
same,log2 fold change of degron read counts,[3],3.06
same,log2 fold change of degron read counts,compound: thalidomide,3.16
"FLCEICGAQFTQKGNLLRHIKL [46F_47L_49E_50I_52G_53A_54Q_55F_67L_, Q9UKT9]",log2 fold change of degron read counts,[1],1.29
same,log2 fold change of degron read counts,[2],-0.49
same,log2 fold change of degron read counts,[3],1.79
same,log2 fold change of degron read counts,compound: thalidomide,2.07
"FFCEICGAQFTQKGNLLRHIKL [46F_47F_49E_50I_52G_53A_54Q_55F_67L_, Q9UKT9]",log2 fold change of degron read counts,[1],3.67
same,log2 fold change of degron read counts,[2],3.67
same,log2 fold change of degron read counts,[3],2.56
same,log2 fold change of degron read counts,compound: thalidomide,1.93
"FHCEICGAQFTQKGNLLRHIKL [46F_47H_49E_50I_52G_53A_54Q_55F_67L_, Q9UKT9]",log2 fold change of degron read counts,[1],2.66
same,log2 fold change of degron read counts,[2],2.64
same,log2 fold change of degron read counts,[3],2
same,log2 fold change of degron read counts,compound: thalidomide,0.968
